Drawing on ChEMBL document CHEMBL3988442, “University of Dundee, Small-Polar-MMV Screening Library” (2021), this text covers Percent Effect for eleven compounds.

Holding throughout (parameters): scale not given: direction of the effect not stated beside the values
Assay [1] addresses Protein translocase subunit SecA (Escherichia coli (strain K12)) (UniProt P10408). The assay can be described thus: Assay to Identify E. coli SecA ATPase Inhibitors. The following applies: 30 µM. Format: functional.
In assay [2] the target is T1, Ubiquitin-activating enzyme e1, putative (Leishmania donovani (strain BPK282A1)) (UniProt E9BSI1).
T1 sequence (whole entry): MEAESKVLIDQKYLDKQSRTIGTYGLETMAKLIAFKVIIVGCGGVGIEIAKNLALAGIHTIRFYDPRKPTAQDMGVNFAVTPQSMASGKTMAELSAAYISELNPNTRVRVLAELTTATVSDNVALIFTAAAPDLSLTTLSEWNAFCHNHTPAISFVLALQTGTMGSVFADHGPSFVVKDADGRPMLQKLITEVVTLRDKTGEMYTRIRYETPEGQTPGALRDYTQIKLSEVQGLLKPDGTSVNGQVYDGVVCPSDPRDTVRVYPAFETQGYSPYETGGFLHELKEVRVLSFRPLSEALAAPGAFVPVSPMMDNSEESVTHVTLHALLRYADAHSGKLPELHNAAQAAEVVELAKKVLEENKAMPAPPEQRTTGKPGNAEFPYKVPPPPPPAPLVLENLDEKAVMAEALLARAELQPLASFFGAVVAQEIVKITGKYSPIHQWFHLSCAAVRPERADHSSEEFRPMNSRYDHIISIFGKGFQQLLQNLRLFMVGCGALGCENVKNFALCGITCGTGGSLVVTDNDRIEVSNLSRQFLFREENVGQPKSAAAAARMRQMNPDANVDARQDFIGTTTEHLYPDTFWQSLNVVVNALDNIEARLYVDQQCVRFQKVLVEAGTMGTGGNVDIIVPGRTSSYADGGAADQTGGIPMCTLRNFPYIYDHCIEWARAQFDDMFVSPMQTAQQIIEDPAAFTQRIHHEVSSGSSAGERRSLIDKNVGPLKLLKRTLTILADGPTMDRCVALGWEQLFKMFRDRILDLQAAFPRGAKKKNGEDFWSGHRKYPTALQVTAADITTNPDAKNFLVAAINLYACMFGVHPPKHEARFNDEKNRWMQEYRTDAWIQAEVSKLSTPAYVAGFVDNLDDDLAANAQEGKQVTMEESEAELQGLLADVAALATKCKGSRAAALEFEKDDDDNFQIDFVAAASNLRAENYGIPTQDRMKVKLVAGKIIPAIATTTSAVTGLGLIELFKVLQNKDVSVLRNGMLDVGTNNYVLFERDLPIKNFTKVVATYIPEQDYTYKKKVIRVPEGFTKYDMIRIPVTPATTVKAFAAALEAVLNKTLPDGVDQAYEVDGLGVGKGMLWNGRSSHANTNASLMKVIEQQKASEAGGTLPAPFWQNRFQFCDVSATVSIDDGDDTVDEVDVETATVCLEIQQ
The assay can be described thus: Leishmania donovani Ubiquitin Activating Enzyme (LdE1). The assay is classed as functional. The following applies: 30 µM.

In assay [3] the target is AMP-activated protein kinase, AMPK (Homo sapiens) (UniProt P54646+O43741+P54619+Q9UGJ0+Q9Y478+Q13131+Q9UGI9). The assay can be described thus: AMP-dependent Kinase enzyme assay. An in vitro enzyme assay that detects ADP turnover that is directly proportional to AMPK activity. This uses naive AMPK that is activated during the assay with MK-8722. Format: functional. The following applies: 30 µM.

Assay [4] concerns the target Sialic acid-binding Ig-like lectin 9 (Homo sapiens) (UniProt Q9Y336). The assay can be described thus: Hs-Siglec9 ALPHAscreen SOP 20170721. The following applies: 10 µM. (In general: In Alpha technology, singlet oxygen from a donor bead excites a nearby acceptor bead.)
For another assay, the system named is Trypanosoma cruzi. The assay can be described thus: Trypanosoma cruzi phosphomannomutase and mannose-1-phosphate guanylyltransferase assay. The assay is classed as functional. The following applies: 10 µM.
Assay [5] concerns the target T2, Arginase-2, mitochondrial (Homo sapiens) (UniProt P78540).
T2 sequence (whole entry): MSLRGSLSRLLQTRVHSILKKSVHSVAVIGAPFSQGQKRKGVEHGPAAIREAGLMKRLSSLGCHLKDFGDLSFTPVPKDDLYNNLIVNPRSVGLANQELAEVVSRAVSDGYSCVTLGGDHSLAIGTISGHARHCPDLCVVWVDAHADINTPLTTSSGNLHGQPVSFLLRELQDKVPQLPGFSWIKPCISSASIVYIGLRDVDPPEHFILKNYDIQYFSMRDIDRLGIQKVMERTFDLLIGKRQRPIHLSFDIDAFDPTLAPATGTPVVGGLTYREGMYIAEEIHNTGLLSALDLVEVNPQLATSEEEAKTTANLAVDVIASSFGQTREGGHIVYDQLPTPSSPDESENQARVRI
The experiment in a line: in vitro enzyme assay to detect the production of urea directly proportional to the activity of Arginase II. Note: in the data most compounds retested in dose-response had high values. Format: functional. As to conditions: 33.3 µM.

In assay [6] the target is T3, Proteasome subunit beta (Trypanosoma cruzi) (UniProt O96673).
T3 sequence (whole entry): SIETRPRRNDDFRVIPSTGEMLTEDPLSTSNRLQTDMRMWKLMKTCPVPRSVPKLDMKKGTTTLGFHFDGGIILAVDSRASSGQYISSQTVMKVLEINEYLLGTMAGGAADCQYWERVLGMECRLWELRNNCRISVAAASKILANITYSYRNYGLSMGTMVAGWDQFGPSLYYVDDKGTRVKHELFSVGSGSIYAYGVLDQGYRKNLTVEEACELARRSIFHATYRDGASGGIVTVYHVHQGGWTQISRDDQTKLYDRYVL
The assay can be described thus: Trypanosoma cruzi proteasome chymotrypsin-like activity (TcProtChymo) assay. Note: in the data most compounds retested in dose-response had high values. The assay is classed as functional. The following applies: 9.37 µM.

The species named for the next assay is Homo sapiens. The experiment in a line: To identify inhibition of the IFN signalling (Jak-Stat) pathway via expression of an eGFP reporter gene under the control of an IFN-stimulated response element (ISRE) containing MxA promoter. The assay is classed as functional. The following applies: 30 µM.
In assay [7] the target is T4, Tyrosyl-tRNA synthetase, putative (Trypanosoma cruzi (strain CL Brener)) (UniProt Q4DSP6).
T4 sequence (whole entry): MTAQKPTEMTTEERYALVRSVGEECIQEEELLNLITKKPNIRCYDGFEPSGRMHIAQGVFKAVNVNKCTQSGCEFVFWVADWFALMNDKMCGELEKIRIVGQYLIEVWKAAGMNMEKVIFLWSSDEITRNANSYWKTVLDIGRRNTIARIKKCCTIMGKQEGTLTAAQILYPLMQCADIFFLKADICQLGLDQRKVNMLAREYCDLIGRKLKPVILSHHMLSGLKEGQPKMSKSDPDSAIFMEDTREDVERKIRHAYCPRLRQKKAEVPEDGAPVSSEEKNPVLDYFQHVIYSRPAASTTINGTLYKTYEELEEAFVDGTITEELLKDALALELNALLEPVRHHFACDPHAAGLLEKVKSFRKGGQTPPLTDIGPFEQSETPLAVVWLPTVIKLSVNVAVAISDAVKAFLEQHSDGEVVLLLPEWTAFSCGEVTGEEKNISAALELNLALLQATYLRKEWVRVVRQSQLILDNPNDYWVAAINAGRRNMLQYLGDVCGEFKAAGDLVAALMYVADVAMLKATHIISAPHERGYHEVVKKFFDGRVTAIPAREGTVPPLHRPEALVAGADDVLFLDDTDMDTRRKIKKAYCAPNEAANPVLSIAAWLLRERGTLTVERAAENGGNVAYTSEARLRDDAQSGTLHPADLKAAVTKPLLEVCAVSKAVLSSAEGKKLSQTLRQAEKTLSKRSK
The assay can be described thus: Trypanosoma cruzi tyrosyl tRNA synthetase (TcYRS) _High Tyrosine SOP. Note: in the data most compounds retested in dose-response had high values. The assay is classed as functional. As to conditions: 30 µM.

The target of assay [8] is T4, Tyrosyl-tRNA synthetase, putative (Trypanosoma cruzi (strain CL Brener)). The experiment in a line: Trypanosoma cruzi tyrosyl tRNA synthetase (TcYRS) SOP. The assay is classed as functional. As to conditions: 30 µM.
Assay [9] deals with Chromo domain-containing protein 1 (Saccharomyces cerevisiae (strain ATCC 204508 / S288c) (Baker's yeast)) (UniProt P32657). The assay can be described thus: ScCHD-1 Enzyme Inhibition Assay. Note: in the data most compounds retested in dose-response had high values. The assay is classed as functional. As to conditions: 30 µM.
Sequence of Chromo domain-containing protein 1 (Saccharomyces cerevisiae (strain ATCC 204508 / S288c) (Baker's yeast)) (P32657 whole entry, the tested form may be a part): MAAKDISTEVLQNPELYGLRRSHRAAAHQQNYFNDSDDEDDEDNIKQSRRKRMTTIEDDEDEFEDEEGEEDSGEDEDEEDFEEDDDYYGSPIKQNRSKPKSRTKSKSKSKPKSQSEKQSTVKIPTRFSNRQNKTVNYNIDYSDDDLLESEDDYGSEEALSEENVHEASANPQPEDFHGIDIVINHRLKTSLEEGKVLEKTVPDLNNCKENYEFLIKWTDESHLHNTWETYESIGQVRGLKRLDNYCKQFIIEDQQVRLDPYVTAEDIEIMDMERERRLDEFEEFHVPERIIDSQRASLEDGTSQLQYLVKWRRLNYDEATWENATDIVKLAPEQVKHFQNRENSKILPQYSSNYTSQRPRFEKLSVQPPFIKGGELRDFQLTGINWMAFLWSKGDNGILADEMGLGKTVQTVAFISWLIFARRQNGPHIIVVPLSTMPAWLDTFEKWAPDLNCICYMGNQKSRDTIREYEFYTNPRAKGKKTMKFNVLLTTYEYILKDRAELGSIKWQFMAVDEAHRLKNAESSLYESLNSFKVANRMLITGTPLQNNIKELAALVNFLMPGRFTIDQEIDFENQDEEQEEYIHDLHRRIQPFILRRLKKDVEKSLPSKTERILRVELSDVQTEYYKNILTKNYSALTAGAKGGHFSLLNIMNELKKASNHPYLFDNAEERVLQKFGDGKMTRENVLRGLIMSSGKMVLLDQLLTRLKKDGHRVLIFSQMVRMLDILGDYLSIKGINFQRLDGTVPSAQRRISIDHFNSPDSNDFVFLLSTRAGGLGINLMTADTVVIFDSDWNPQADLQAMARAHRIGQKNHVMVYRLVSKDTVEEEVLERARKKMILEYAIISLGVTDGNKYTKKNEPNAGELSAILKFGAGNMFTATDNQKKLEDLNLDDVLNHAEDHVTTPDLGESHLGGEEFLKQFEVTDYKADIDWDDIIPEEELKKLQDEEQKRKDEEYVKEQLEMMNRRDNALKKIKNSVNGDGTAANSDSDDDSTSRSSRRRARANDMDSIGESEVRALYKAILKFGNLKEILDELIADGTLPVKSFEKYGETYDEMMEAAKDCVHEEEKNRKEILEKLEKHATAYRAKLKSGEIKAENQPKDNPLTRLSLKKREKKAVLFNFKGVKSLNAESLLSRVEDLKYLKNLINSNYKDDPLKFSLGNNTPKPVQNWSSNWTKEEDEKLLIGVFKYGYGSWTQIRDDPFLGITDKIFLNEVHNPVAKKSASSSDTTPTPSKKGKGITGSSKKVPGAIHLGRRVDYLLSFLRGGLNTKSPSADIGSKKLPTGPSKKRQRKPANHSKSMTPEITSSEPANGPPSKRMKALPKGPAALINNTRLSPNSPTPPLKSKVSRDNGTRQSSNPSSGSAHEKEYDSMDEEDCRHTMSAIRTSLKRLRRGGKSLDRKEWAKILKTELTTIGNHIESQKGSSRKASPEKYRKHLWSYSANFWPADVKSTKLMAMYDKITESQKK

Molecules are shown by their SMILES. For some of these results: Measured potencies and affinities stand elsewhere.

Sequence of Sialic acid-binding Ig-like lectin 9 (Homo sapiens) (Q9Y336 whole entry): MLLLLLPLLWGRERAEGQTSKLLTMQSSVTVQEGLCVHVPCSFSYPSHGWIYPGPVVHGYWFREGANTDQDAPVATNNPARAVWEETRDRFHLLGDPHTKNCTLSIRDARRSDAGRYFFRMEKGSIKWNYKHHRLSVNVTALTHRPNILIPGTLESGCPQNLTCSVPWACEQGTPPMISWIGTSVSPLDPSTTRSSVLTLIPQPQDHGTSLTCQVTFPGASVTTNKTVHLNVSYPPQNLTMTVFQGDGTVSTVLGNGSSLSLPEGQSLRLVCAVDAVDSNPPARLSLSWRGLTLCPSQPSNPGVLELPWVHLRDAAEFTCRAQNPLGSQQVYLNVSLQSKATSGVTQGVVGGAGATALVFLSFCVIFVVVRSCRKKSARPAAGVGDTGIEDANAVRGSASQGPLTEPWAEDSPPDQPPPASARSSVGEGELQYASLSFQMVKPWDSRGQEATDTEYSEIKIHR
Sequence of Protein translocase subunit SecA (Escherichia coli (strain K12)) (P10408 whole entry): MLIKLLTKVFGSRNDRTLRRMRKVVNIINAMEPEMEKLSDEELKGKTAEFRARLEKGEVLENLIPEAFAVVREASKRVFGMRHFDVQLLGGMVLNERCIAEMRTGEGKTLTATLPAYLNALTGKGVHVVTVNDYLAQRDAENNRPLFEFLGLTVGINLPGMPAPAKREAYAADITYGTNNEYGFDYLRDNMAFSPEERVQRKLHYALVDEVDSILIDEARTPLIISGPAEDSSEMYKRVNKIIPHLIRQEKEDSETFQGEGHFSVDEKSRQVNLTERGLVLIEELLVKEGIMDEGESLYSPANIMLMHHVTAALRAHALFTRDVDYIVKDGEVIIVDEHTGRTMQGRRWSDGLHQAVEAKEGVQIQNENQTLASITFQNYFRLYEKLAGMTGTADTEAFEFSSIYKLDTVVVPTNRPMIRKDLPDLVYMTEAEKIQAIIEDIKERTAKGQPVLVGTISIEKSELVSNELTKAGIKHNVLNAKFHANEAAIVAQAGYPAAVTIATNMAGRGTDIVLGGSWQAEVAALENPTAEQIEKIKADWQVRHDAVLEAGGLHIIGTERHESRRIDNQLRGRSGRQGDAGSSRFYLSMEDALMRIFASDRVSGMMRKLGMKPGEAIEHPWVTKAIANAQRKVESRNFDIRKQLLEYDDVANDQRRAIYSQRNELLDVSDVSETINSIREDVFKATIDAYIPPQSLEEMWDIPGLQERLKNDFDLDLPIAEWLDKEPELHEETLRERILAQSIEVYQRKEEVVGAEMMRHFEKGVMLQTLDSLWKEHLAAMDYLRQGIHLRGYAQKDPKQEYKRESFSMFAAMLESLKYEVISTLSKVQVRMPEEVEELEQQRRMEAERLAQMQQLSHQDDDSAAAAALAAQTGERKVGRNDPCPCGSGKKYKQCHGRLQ

With `CO[C@H]1CCN(S(=O)(=O)c2cn(C)cn2)[C@H]1Cc1cnn(C)c1`, the Percent Effect in assay [1] was -4.55%; in assay [2], 2.67%; in assay [3], 1.72%; in assay [4], 2.33%; in the assay on Trypanosoma cruzi, -2.51%; in assay [5], -52.9%. The Percent Effect in assay [6] is 6.15%; in the assay listed under Homo sapiens, 1.21%; in [7], -4.17%; in assay [8], -25%; in assay [9], -4.77%.
Take `CC(NC(=O)NCc1ccoc1)c1ccc2c(c1)CCC(=O)N2` (stereo unspecified): the Percent Effect in assay [1] was -9.31%; in assay [2] it was -7.79%; in [3], -9.15%; in assay [4], 13%; with Trypanosoma cruzi, 12.2%; in assay [5], 2.49%. Moreover, the Percent Effect was 28.6% in assay [6]; 16.5% in the assay listed under Homo sapiens; 8.74% in [7]; 24.4% in assay [8]; -9.68% in [9].
Take `CCN(CC1CN(Cc2ncc(C)o2)CCO1)c1cccnn1` (stereo unspecified): the Percent Effect in assay [1] was -4.91%; in assay [2] it was -2.67%; in assay [3], -8.97%; in assay [4], 2.4%; with Trypanosoma cruzi, 5.16%; in assay [5] it was 2.6%. The Percent Effect in [6] was 12.2%; in the assay filed under Homo sapiens it was 12%; in [7] it was 7.1%; in assay [8], 6.17%; in assay [9] it was -0.756%.
`COc1cccc(N2CCN(Cc3ncc[nH]3)CC2=O)c1`: the Percent Effect in assay [1] was -0.114%; in [2] it was 6.94%; in [3], -20.4%; in assay [4], -7.16%; with Trypanosoma cruzi, -1.85%; in assay [5], -0.442%. The Percent Effect in assay [6] was 12.3%; in the assay filed under Homo sapiens, -17.7%; in assay [7] it was -2.1%; in assay [8], 10.3%; in assay [9], -4.76%.
For the compound `CCc1nc(C(=O)NCc2ccc(N3CCNC(=O)C3)c(F)c2)c[nH]1`, the Percent Effect in assay [1] was 2.33%; in [2], 18.9%; in assay [3], -4.78%; in assay [4] it was 31.7%; in the assay with Trypanosoma cruzi, 4.63%; in [5] it was -3.81%. Further, the Percent Effect in [6] was 20%; in the assay filed under Homo sapiens it was 13.4%; in assay [7] it was 5.82%; in assay [8] it was 12.2%; in assay [9], -2.24%.
Regarding `Cn1cc(CN2CCn3c(CNC(=O)c4cccn4C)cnc3C2)cn1`, the Percent Effect is 1.54% in assay [1]; 10.7% in assay [2]; -1.53% in assay [3]; 26.8% in assay [4]; -0.193% in the assay with Trypanosoma cruzi; -52.1% in [5]. The Percent Effect was 14% in assay [6]; 0.903% in the assay listed under Homo sapiens; 7.29% in assay [7]; 22.5% in [8]; -7.88% in assay [9].
`CCOC(=O)N1CCC(C(=O)c2cc(F)ccc2F)CC1`: the Percent Effect in assay [1] is -3.27%; in assay [2], -2.63%; in assay [3], 4.38%; in assay [4], -6.37%; in the assay with Trypanosoma cruzi, -1.69%; in assay [5], 4.98%. In addition, the Percent Effect was -3.34% in assay [6]; 10.2% in the assay listed under Homo sapiens; -1.47% in assay [7]; -4.88% in assay [8]; -0.881% in [9].
For the compound `Cc1ccc(-c2ncc(C(=O)NCCNc3ncccn3)s2)c(C)c1`, the Percent Effect in assay [1] is -2.83%; in assay [2], 5.41%; in assay [3], 2.58%; in assay [4], 1.25%; with Trypanosoma cruzi, 7.83%; in assay [5] it was -2.4%. The Percent Effect in assay [6] is 1.8%; in the assay filed under Homo sapiens, 11.8%; in assay [7] it was 5.42%; in assay [8], 16.1%; in assay [9], -8.22%.
For `Cc1nn(C)c2cnn(C(C)C(=O)NCc3cccnc3)c12` (stereo unspecified), the Percent Effect in assay [1] was -0.721%; in assay [2], 20%; in assay [3], -1.87%; in assay [4] it was 5%; in the assay with Trypanosoma cruzi, 1.18%; in [5], -1.58%. The Percent Effect in [6] was 12.8%; in the assay listed under Homo sapiens, 17.9%; in assay [7] it was 5.29%; in assay [8] it was 17.9%; in [9], -9.71%.
Regarding `CC1CN(C(=O)c2ccn(-c3cccc(Cl)c3)n2)CCO1` (stereo unspecified), the Percent Effect is -7.39% in [1]; 20.8% in assay [2]; 0.341% in [3]; 6.09% in assay [4]; 7.87% in the assay with Trypanosoma cruzi; -2.13% in assay [5]. The Percent Effect in assay [6] is 17.4%; in the assay filed under Homo sapiens it was 16.3%; in [7] it was 8.74%; in assay [8] it was 24.4%; in assay [9] it was -10.1%.
With `O=C(c1ccc[nH]1)N1C[C@H]2CN(Cc3cccc(F)c3)C(=O)[C@H]2C1`, the Percent Effect in assay [1] is -2.55%; in assay [2], 13.5%; in assay [3], 9.65%; in assay [4] it was -6.44%; in the assay on Trypanosoma cruzi, -2.05%; in assay [5], 6.05%. Besides, the Percent Effect in assay [6] is 20.3%; in the assay listed under Homo sapiens, 13%; in assay [7] it was 0%; in assay [8], 7.69%; in [9], -2.96%.
